# Test results taken from the supplement of paper PMC10849652.
# Of roughly 7,900 targets only a part is listed; those with a hit were picked by preference. About 0.6% of all pairs of compound and target were hits. Values without a mark were called inactive.
# How the values were obtained:
# Assay in all cases: log2 fold change, soluble protein after heating vs DMSO (PISA); higher = thermal stabilisation; K562 cells, 10 uM, 30 min; active = over 0.2 and 3.5 SD of the protein, either way, in both replicates (recomputed)
# [1] = compound: C#Cc1cccc(Nc2ncnc3cc(OCCOC)c(OCCOC)cc23)c1 [erlotinib]
# Summary of the method: (§1)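 Soluble protein was quantified by TMTpro 16plex LC-MS/MS after channel sums were equalised. It was obtained as the supernatant after 21,000xg for 90 min from pooled aliquots of K562 cells (2×10^6 cells/mL, 10 μM compound, 30 min) heated for 3 min across 48°C-58°C and extracted in PBS with 0.5% NP-40 at 4°C. Thermal stability values are relative to control samples and come from duplicates. They are given as log2 fold changes.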
# [2] = compound: C/C(=N\NC(=O)C1=CC(=CC=C1)S(=O)(=O)N2CCOCC2)/C3=C(C=CC(=C3)Cl)O
# Summary of the method: as §1
# [3] = compound: C1=CC(=C(C=C1Cl)C2=NC3=NC=CN=C3C(=N2)NC4=CC=NC=C4)F
# Summary of the method: as §1
# [4] = compound: C1=CC(=CC=C1C2=NC3=C(N2)C=C(C=C3)C(=O)N)OC4=CC=C(C=C4)Cl
# Summary of the method: as §1
# [5] = compound: C1=CC2=C(C=CC(=C2)/C=C\3/C(=O)NC(=NCC4=CC=CS4)S3)N=C1
# Summary of the method: as §1
# [6] = compound: C1=CC2=NC=CN=C2C=C1/C=C/3\C(=O)NC(=O)S3
# Summary of the method: as §1
# [7] = compound: C1=CC=C(C=C1)C2=NC(=C(N2)C3=CC=NC=C3)C4=CC(=C(C=C4)Cl)O
# Summary of the method: as §1
# [8] = compound: C1=CC=C2C(=C1)C3=NNC4=CC=CC(=C43)C2=O
# Summary of the method: as §1
# [9] = compound: C1CCN(C1)C(=O)NC2=CC=CC(=C2)NC3=NC=C(C(=N3)NCCC4=CN=CN4)Br
# Summary of the method: as §1
# [10] = compound: C1CN(CCC1(CC2=CC=C(C=C2)Cl)N)C3=NC=NC4=C3C=CN4
# Summary of the method: as §1
# Chain of UniProt P23434 (P23434 whole entry, looked up): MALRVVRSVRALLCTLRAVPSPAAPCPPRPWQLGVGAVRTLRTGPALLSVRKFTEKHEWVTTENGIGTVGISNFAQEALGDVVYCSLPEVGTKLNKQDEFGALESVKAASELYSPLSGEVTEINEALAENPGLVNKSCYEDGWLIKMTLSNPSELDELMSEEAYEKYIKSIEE
# Chain of UniProt Q9ULT8 (Q9ULT8 whole entry, looked up): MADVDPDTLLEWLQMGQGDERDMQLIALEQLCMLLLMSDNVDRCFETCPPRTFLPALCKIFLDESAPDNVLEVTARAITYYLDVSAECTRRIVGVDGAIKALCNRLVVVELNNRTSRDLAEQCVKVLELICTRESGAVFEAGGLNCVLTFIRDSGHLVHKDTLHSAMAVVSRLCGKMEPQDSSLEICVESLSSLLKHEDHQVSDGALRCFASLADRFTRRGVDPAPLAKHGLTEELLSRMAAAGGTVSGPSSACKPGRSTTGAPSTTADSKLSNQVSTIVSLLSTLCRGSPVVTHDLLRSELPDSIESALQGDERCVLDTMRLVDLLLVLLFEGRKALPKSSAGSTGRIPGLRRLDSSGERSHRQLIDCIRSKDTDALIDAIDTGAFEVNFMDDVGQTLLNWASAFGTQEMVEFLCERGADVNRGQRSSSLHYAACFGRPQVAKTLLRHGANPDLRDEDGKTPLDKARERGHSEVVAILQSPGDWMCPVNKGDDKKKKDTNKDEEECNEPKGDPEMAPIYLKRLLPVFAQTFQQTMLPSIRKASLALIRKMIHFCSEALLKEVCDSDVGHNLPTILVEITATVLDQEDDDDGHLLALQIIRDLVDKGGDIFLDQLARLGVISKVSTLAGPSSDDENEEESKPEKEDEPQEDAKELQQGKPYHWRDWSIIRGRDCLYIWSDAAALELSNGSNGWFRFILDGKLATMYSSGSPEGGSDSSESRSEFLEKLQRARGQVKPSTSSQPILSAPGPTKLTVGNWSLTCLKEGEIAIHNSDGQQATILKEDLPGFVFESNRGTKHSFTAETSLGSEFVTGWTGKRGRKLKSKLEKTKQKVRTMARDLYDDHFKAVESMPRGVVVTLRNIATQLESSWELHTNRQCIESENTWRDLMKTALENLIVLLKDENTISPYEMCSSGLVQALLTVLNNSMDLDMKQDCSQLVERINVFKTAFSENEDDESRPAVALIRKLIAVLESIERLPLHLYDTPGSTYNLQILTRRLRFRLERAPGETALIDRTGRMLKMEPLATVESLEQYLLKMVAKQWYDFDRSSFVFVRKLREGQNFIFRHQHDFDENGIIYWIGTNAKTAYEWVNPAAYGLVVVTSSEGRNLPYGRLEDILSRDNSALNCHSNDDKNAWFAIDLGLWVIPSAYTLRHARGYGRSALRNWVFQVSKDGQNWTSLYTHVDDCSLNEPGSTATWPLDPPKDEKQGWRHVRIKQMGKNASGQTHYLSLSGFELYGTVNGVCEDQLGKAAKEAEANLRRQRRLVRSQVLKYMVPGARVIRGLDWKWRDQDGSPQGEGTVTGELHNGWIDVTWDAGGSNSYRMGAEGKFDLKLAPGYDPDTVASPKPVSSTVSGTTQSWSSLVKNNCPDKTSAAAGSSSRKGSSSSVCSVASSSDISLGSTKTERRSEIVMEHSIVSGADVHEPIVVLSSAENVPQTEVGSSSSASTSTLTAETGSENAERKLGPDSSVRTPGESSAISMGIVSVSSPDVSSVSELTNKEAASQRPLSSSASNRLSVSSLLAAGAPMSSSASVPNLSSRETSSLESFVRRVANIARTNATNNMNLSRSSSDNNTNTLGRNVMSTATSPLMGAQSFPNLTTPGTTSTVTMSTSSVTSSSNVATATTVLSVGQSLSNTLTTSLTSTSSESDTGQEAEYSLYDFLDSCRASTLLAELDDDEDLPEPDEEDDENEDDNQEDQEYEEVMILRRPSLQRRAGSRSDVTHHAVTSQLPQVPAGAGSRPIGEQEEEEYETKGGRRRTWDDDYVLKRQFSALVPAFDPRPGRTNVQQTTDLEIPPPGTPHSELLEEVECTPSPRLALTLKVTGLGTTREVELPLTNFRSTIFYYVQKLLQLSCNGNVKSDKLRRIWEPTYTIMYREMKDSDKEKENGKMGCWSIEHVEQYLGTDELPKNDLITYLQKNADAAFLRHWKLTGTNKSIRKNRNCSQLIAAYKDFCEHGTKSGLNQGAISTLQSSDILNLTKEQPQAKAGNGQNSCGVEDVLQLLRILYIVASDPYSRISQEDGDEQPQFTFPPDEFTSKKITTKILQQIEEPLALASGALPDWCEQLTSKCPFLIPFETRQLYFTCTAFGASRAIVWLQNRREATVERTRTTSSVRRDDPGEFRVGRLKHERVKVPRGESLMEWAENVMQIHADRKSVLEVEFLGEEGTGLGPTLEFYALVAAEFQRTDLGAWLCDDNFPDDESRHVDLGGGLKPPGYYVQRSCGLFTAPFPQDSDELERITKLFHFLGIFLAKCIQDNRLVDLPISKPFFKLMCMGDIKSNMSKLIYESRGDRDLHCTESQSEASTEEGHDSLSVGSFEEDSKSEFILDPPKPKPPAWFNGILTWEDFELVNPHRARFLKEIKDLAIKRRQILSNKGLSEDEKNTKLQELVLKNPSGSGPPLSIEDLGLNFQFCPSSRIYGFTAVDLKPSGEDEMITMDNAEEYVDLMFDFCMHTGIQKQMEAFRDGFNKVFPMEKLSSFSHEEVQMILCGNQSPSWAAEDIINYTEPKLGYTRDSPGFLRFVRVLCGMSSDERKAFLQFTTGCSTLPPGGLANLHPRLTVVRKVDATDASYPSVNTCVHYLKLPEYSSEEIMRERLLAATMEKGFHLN
# Chain of UniProt Q8NB37 (Q8NB37 whole entry, looked up): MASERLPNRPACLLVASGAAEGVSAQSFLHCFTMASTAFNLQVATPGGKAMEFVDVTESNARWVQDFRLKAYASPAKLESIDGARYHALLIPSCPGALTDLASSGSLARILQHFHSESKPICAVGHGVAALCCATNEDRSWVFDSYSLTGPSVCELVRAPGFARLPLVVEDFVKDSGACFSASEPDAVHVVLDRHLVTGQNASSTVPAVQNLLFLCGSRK
# Chain of UniProt Q9Y6M1 (Q9Y6M1 whole entry, looked up): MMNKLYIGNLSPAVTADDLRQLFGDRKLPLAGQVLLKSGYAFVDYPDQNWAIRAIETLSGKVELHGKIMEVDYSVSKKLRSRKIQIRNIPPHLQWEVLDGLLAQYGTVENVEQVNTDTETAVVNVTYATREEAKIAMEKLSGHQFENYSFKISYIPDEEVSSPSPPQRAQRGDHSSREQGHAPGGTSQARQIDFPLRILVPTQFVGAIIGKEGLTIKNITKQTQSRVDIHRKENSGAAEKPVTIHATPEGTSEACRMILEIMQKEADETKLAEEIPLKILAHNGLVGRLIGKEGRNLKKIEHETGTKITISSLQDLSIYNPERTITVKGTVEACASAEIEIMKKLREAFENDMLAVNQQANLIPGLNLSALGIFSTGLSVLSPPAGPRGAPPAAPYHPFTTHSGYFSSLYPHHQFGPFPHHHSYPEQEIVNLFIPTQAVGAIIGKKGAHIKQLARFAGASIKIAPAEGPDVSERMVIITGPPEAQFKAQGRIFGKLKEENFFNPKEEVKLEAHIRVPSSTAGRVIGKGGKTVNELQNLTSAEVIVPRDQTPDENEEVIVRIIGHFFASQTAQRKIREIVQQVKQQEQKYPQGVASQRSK
# Chain of UniProt Q9H6D7 (Q9H6D7 whole entry, looked up): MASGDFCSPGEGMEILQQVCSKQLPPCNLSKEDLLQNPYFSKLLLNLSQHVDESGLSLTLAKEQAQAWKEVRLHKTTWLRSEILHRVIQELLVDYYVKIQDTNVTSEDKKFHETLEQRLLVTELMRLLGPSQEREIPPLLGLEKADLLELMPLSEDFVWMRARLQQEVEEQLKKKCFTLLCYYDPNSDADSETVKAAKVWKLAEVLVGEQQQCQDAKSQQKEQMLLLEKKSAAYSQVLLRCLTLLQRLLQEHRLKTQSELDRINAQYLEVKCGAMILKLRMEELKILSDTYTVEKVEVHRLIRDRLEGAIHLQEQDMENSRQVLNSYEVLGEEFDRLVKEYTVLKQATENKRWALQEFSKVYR
# Chain of UniProt Q86VS8 (Q86VS8 whole entry, looked up): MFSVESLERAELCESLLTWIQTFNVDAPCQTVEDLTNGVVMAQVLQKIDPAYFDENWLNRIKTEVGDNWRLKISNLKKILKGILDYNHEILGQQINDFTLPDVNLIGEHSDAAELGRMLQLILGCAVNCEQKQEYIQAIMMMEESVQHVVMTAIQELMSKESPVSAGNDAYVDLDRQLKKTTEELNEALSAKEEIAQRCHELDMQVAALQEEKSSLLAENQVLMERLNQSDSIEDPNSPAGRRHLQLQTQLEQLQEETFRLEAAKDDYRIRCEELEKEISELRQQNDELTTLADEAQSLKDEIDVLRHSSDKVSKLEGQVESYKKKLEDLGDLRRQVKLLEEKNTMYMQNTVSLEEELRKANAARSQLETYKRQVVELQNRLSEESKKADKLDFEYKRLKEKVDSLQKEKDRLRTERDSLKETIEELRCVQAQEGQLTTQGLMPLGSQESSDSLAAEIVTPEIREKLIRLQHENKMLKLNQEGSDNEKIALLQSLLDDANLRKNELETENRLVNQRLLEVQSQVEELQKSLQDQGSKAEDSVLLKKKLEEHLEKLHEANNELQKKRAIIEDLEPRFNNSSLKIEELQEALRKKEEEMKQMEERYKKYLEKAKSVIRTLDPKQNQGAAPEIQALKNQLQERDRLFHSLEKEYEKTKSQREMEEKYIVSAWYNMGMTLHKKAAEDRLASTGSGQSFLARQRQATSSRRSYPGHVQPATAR
# Chain of UniProt P02008 (P02008 whole entry, looked up): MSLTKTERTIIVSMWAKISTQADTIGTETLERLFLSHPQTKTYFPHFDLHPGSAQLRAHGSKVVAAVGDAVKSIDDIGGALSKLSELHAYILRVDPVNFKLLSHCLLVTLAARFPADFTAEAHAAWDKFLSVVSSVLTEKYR
# Chain of UniProt P36969 (P36969 whole entry, looked up): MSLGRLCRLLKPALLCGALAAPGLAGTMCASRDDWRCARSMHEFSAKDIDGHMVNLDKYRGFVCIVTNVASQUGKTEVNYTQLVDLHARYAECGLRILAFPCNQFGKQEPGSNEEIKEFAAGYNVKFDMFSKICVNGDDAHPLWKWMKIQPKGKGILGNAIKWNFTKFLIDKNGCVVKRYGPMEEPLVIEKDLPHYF
Target,log2 fold change [1],log2 fold change [2],log2 fold change [3],log2 fold change [4],log2 fold change [5],log2 fold change [6],log2 fold change [7],log2 fold change [8],log2 fold change [9],log2 fold change [10]
HECTD1 (UniProt Q9ULT8),0.009,0.127,-0.031,-0.003,0.025,0.087,-0.038,-0.035,-0.076,-0.204
GSTP1 (UniProt P09211),0.021,0.038,0.013,-0.016,0.041,0.037,0.014,0.005,0.021,0.057
GTF3C5 isoform 3 (UniProt Q9Y5Q8),0.085,0.293,-0.078,-0.049,-0.413 (active),-0.056,-0.089,0.079,-0.067,-0.038
IFT80 isoform 3 (UniProt Q9P2H3),0.04,0.071,-0.04,0.013,0.042,-0.011,-0.066,-0.229,-0.013,0.042
IFITM3 (UniProt Q01628),-0.093,-0.031,-0.471 (active),0.042,-0.041,0.058,0.118,-0.01,-0.016,-0.03
IFRD1 (UniProt O00458),0.226,-0.021,-0.124,-0.008,0.134,0.199,-0.013,0.068,0.042,-0.04
GLCCI1 (UniProt Q86VQ1),0.027,-0.101,-0.058,-0.006,0.091,0.023,-0.264,-0.017,-0.044,-0.024
HNRNPF (UniProt P52597),0.02,0.126,-0.036,-0.034,-0.098,0.017,0.079,0.003,-0.044,-0.044
GEMIN6 (UniProt Q8WXD5),-0.002,0.02,-0.042,0.027,-0.022,0.065,0.125,-0.012,-0.002,-0.045
GCSH (UniProt P23434),-0.072,-0.023,0.253,0.061,-0.036,0.067,-0.038,-0.007,-0.017,-0.025
FBXO7 (UniProt Q9Y3I1),0.039,0.033,0.014,-0.055,0.033,-0.038,0.001,-0.014,0.005,0
HAUS4 (UniProt Q9H6D7),-0.112,0.097,0.041,-0.095,0.018,-0.065,-0.085,-0.087,-0.001,0.001
GABPA (UniProt Q06546),0.07,0.121,0.014,-0.042,0.083,-0.055,0.049,0.025,-0.028,0.011
GPX4 (UniProt P36969),-0.021,0.035,-0.012,0.057,-0.007,0.006,0.142,-0.063,-0.036,0.058
GTF2E2 (UniProt P29084),0.028,0.137,0.048,-0.001,0.09,0.003,-0.002,0.03,-0.03,-0.13
FBL (UniProt P22087),0.06,-0.153,-0.566 (active),0.013,-0.102,0.13,-0.099,-0.091,0.054,-0.117
GNL1 (UniProt P36915),0.044,0.046,0.048,-0.028,0.037,-0.004,0.074,0,0.035,-0.055
IGF2BP2 (UniProt Q9Y6M1),-0.013,-0.083,-0.255,-0.015,0.158,0.014,0.007,0.075,0.057,0.075
HOOK3 (UniProt Q86VS8),0.04,0.039,0.009,-0.008,0.055,0.032,-0.002,-0.036,-0.005,-0.024
FANCI (UniProt Q9NVI1),0.083,0.026,0.056,0.062,0.142,0.008,0.053,-0.019,-0.028,-0.006
GID4 (UniProt Q8IVV7),-0.033,0.017,0.005,0.028,-0.046,0.003,-0.072,-0.018,0.042,-0.005
GYS1 (UniProt P13807),-0.022,-0.104,-0.345,-0.066,-0.071,-0.003,-0.14,0.176,-0.021,-0.069
HMOX2 (UniProt P30519),0.065,0.057,0.039,-0.038,0.024,-0.023,0.03,0.032,-0.04,0.016
HNRNPUL2 (UniProt Q1KMD3),-0.054,-0.08,-0.138,-0.015,-0.057,0.012,-0.056,-0.014,0.011,-0.102
GNAS (UniProt Q5JWF2),0.001,0.042,-0.032,0.043,0.026,0.021,0.02,0.011,-0.011,0.043
GSTO1 (UniProt P78417),-0.009,0.007,0.065,-0.001,0.006,0.278 (active),0.095,0.031,-0.005,0.008
GATD1 (UniProt Q8NB37),0.028,-0.006,0.111,-0.012,0.057,0.007,-0.01,0.047,-0.006,0.098
HBZ (UniProt P02008),-0.013,0.077,0.252,0.042,0.143,0.006,0.118,0.017,-0.034,0.043
HSPA8 (UniProt P11142),-0.016,-0.031,0.01,-0.014,0,0,-0.003,-0.088,0.009,0.017
HEATR5B (UniProt Q9P2D3),-0.009,0.059,-0.128,0.025,-0.067,0.004,0.007,0.05,-0.026,0.043
